High-throughput results: PubChem, National Center for Advancing Translational Sciences (NCATS)
TGFb inhibitor: qHTS for Inhibitors of TGF-b; 410,000 tested, 1.2% active; Potency, µM (top dose mostly 46.1 µM), inactives show at the top dose activity, negative = inhibition, usual class: inhibitors; HepG2 CAGA-GFP TGF-b/SMAD3 reporter, GFP fluorescence, 18 h; TGF-beta stimulated, 500 pg/mL final; further: potency means the concentration at half of the fitted maximal effect; on the % scale 0 is the no-effect control and ±100 the full control effect; nearly all actives have a fitted effect of over 65% in size
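Inhibition was scored as loss of TGF-beta-induced (500 pg/mL final, 18 hours, 37 degrees C) GFP in HEPG2 cells carrying a CAGA-GFP reporter, in DMEM with 1% FBS. Well GFP was summed per cell; Activity was normalised to unstimulated and stimulated DMSO wells, then concentration-response fitting.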
TDP1 block: qHTS Assay for Inhibitors of Tyrosyl-DNA Phosphodiesterase (TDP1); 350,000 tested, 0.28% active; Potency, µM (highest dose often 130 µM), without a hit: at the highest dose activity change, negative = inhibition, usual class: inhibitors; recombinant TDP1, AlphaScreen DNA substrate cleavage; AID 485290, 2010; further: potency means the concentration at half of the fitted maximal effect; on the % scale 0 is the no-effect control and ±100 the full control effect; nearly all actives have a fitted effect of over 40% in size
Target sequence (Q9NUW8 whole entry, looked up): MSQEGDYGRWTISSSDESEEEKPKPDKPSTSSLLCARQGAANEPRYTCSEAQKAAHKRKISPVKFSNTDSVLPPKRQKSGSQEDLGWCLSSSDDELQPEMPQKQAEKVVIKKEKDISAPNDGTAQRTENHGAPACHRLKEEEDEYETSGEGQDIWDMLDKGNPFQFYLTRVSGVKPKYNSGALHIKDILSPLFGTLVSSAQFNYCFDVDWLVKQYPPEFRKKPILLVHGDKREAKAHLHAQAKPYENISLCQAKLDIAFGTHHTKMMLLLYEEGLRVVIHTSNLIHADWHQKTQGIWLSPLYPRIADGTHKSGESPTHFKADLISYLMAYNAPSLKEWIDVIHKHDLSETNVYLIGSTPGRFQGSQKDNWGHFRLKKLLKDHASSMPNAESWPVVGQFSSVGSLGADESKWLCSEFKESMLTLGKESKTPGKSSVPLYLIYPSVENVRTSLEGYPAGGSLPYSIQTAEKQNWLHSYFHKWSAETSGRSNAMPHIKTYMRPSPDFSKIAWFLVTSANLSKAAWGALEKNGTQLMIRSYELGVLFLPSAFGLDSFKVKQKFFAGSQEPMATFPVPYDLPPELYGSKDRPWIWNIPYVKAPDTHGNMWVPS
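Here, a 5' biotin and 3' phosphotyrosine-FITC DNA oligonucleotide reports Tdp1 activity: intact substrate bridges AlphaScreen beads, while cleavage leaves a 3' phosphate and drops signal. All incubations at room temperature.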
TDP1 cell noCPT: qHTS for Inhibitors of human tyrosyl-DNA phosphodiesterase 1 (TDP1): qHTS in cells in absence of CPT; DT40 Tdp1-/- hTDP1 cells, no CPT, ATP luminescence, 48 h; Potency, µM (doses to about 46.2 µM), without a hit: at the highest dose activity change, negative = growth inhibition, usual class: inhibitors; 420,000 tested, 15% active; further: potency means the concentration at half of the fitted maximal effect; on the % scale 0 is the no-effect control and ±100 the full control effect; nearly all actives have a fitted effect of over 55% in size
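Chicken DT40 Tdp1-/- cells complemented with human TDP1, screened without camptothecin (DMSO vehicle only), 400 cells/well. Compounds pin-transferred, cells incubated at 37 °C for at least 48 hr. Growth read as ATP-dependent luminescence (CellTiter-Glo, 30 min at RT).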
IL1B secr inh: qHTS for Inhibitors of Inflammasome Signaling: IL-1-beta AlphaLISA Primary Screen | 360,000 tested, 4.7% active | activity change, % at 57.5 µM | THP-1 LPS/ATP IL-1B secretion, AlphaLISA, 16 h; hits give low values | AID 743279, 2014; in the data active means activity change below about -50%; inconclusive means mostly about -30% to -49%; further: on the % scale 0 is the no-effect control and ±100 the full control effect
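Secreted IL-1B measured by AlphaLISA bead assay after 16 h compound exposure of THP-1 cells; compounds (final up to 57.5 uM) added 1 h before LPS (250 ng/mL) and ATP (1.25 mM) stimulation; lower signal means less secretion.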
HepG2 tox: qHTS for Inhibitors of TGF-b: Cytotox Counterscreen. HepG2 CAGA-GFP viability, ATP luminescence, 18 h. Potency, µM (highest dose often 46.1 µM), without a hit: at the highest dose activity change, negative = cytotoxicity, usual class: cytotoxic. 410,000 tested, 0.76% active; further: potency means the concentration at half of the fitted maximal effect
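CellTiter-Glo luminescence gave cytotoxicity after 18 hours at 37 degrees C. The cells were HepG2 CAGA-GFP in 1% FBS DMEM, stimulated with 500 pg/mL TGF-beta after compound addition. %Activity was normalised to no-cell wells (complete cell-killing) and DMSO (no toxicity), and curves were fitted and classified.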
DT40 TDP1 CPT: qHTS for Inhibitors of human tyrosyl-DNA phosphodiesterase 1 (TDP1): qHTS in cells in presence of CPT. chicken DT40 Tdp1-/-;hTDP1 cells + 20 nM CPT, ATP luminescence, 48 h. Potency, µM (series often up to 46.2 µM), for the others: at the highest dose activity change, negative = growth inhibition, most hits filed as inhibitors. 420,000 tested, 12% active; further: potency means the concentration at half of the fitted maximal effect; on the % scale 0 is the no-effect control and ±100 the full control effect; nearly all actives have a fitted effect of over 55% in size
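Chicken DT40 Tdp1-/- cells stably complemented with human TDP1 were seeded at 400 cells/well in medium containing 20 nM camptothecin, exposed to pin-transferred compounds, and grown at 37 °C for at least 48 hr. Viability was read as ATP luminescence.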
* hit, by the source's call; ? = inconclusive; . = not tested or not shown; ! = not confirmed by another sample; [ ] = another dose, or the depositor's remark. Compounds with a hit are over-represented: about 19% of the library has one in this group of screens. Unless noted, the call rests on the fitted dose curve; in most records, active means well fitted curve in the direction sought with a large enough effect; inconclusive means small, poorly fitted or top-dose-only effect, or another doubt; inactive means no such curve, though single readings can be large; an effect the other way counts as inactive or inconclusive.

SMILES	TGFb inhibitor	TDP1 block	TDP1 cell noCPT	IL1B secr inh	HepG2 tox	DT40 TDP1 CPT
Cc1ccc(OCc2ccoc2C(=O)O)cc1C	-9%	50µM*	-4%	36	1%	-3%
CN(C)C=Nc1ccc2nc3c(cc2c1)[nH]c1ccccc13	?	.	12µM*	16	-53%	?
CCOC(=O)c1cc2c(=O)n3ccccc3nc2n(CC2CCCO2)c1=NC(=O)c1ccc(OC)cc1OC (configuration not stated)	?	-3%	16µM*	.	-21%	?
CN(C)C(CNC(=O)c1cc(S(=O)(=O)N(C)c2ccccc2)ccc1Cl)c1ccccc1 (configuration not stated)	-28%	4%	6.5µM*	-10	-10%	5.8µM*
Oc1ccc(Br)cc1/C=N/Nc1nc(N2CCCCC2)nc(N2CCOCC2)n1	16%	6%	?	?	5%	15µM*
O=C1COc2ccc(C(=O)COC(=O)c3cc(S(=O)(=O)N4CCOCC4)ccc3F)cc2N1	12%	7%	-5%	-70*	-3%	12%
CC(C)C[C@H]1CN([C@@H](Cc2ccc(O)cc2)CN2CCC[C@@H]2CN2C(=O)C(=O)NC[C@@H]2Cc2ccccc2)C(=O)C(=O)N1CC1CCCCC1	?	.	?	?	-4%	?
Cc1ccc(NC(=O)N2CCCC2C(=O)NCc2ccc(Cl)cc2)cc1 (configuration not stated)	-9%	1%	1%	?	15%	-3%
CCN(CC)S(=O)(=O)c1ccc(NC(=O)CN(c2ccccc2)S(=O)(=O)N(C)C)cc1	5%	0%	.	.	-16%	.
COc1cc(-c2noc(C)c2C#Cc2ccsc2)cc(OC)c1OC	11µM*	.	0.92µM*	72	-20%	0.71µM*!
COc1ccccc1-c1nnc(SCC(=O)NNC(=O)c2ccccc2F)n1C	-4%	0%	-1%	32	-2%	6%
O=C(NC1CCS(=O)(=O)C1)/C(=C\c1ccco1)NC(=O)c1ccccc1 (configuration not stated)	-11%	0%	-8%	-63*	-18%	4%
CC(=O)Nc1ccc2c(c1)C(=Nc1ccccc1)c1ccccc1-2	-14%	.	-26%	2	-14%	?
CCCCCNC(=O)c1ccc2c(=O)n(CCc3ccccc3)c(=O)[nH]c2c1	-1%	3%	-14%	.	0%	-12%
CCCCCCCCCCCCCCCC(=O)Nc1ccn(C2OC(CO)C(O)C2O)c(=O)n1 (configuration not stated)	-15%	.	0.73µM*	30	2%	0.65µM*
Cc1ccc(OCCNC(=O)c2cccc(S(=O)(=O)NCc3ccccc3)c2)cc1	0%	-4%	4.6µM*	13	-21%	4.1µM*
Cc1ccccc1C(=O)c1c[nH]c(C(=O)NCc2ccco2)c1	2%	2%	?	-52*	-9%	?
CCCNC(=S)N1CCC(C(=O)c2ccc(OC)cc2)CC1	-1%	3%	21µM*	-2	-1%	-27%
CCNc1sc(S(C)(=O)=O)nc1S(=O)(=O)c1ccc(C)cc1	3%	5%	-19%	.	-14%	-5%
COc1ccc2cc1Oc1ccc(cc1)C[C@H]1c3c(cc(OC)c4c3Oc3c(ccc5c3[C@H](C2)N(C)CC5)O4)CCN1C	0%	10%	5.2µM*	-17	-1%	5.8µM*
COc1ccc(NS(=O)(=O)Cc2ccccc2)cc1OC	7%	2%	-20%	0	3%	-11%
CNc1nc(N)c(C(=O)C23CC4CC(CC(C4)C2)C3)s1	-17%	5%	-24%	-14	-18%	-12%
CCc1cccc(C)c1Nc1c(-c2cccc(O)c2)nc2cnccn12	11µM*	6%	?	.	-60%	?
O=C(NCc1ccc(F)cc1)c1ccc2c(Cl)c3c(nc2c1)CCCC3	?	6%	16µM*	.	-26%	?
O=C(c1c(F)cccc1F)N(Cc1cccs1)C1CCCC1	-4%	5%	9.2µM*	-9	0%	12µM*
SMILES	TGFb inhibitor	TDP1 block	TDP1 cell noCPT	IL1B secr inh	HepG2 tox	DT40 TDP1 CPT
COc1ccc(-c2nc3sc(CCNC(=O)c4cccc(C(F)(F)F)c4)c(C)n3n2)cc1	-22%	-3%	?	.	-31%	?
O=C(Nc1ccc(N2CCCC2)cc1)c1ccc2ccccc2c1	8%	2%	-17%	-5	6%	1%
CCCCN(CC)C(=O)c1cc2c(=O)[nH]c3ccc(C)cc3c2s1	-9%	.	?	0	-12%	?
COc1cc(N2Cc3ccccc3C2)ccc1C=O	?	.	?	13	-55%	19%
COC(=O)c1cnc(Nc2nc(C(N)Cc3ccc(OC)cc3)cs2)nc1C(F)(F)F (configuration not stated)	?	.	?	.	-86%	?
CCc1nc2c(OCc3ccc(C(=O)OC)cc3)cccn2c1N(C)C(=O)CC(C)C	-8%	.	?	2	-20%	?
Cc1ccc(CNC(=O)CN2C(=O)C3(SCC(=O)N3c3ccc(F)c(F)c3)c3ccccc32)cc1 (configuration not stated)	-7%	5%	?	.	-8%	-27%
CCOC(=O)c1cc([N+](=O)[O-])c([N+](=O)[O-])cc1NC(C)=O	-8%	8%	0.92µM*	-81*	-30%	?
O=C1ON=C(c2ccccc2)/C1=C/c1ccco1	2%	3%	?	19	-3%	?
O=C(c1[nH]c(C(F)(F)F)nc1-c1ccccc1)N1CCC(C(O)(c2ccccc2)c2ccccc2)CC1	-23%	.	?	32	0%	2%
COCCCNCCC(CCC(C)C)c1ccc2c(c1)OCO2 (configuration not stated)	-7%	.	21µM*	-70*	-33%	?
CCOc1ccc2nc(SCC3CC3(Cl)Cl)[nH]c2c1 (configuration not stated)	-24%	5%	18µM*	-62*	12%	?
